Common to all, as to experiment: NCI-60 one-dose screen, 48 h (100 = growth as untreated, 0 = no growth, -100 = all killed)
Conditions in all cases: 10 µM unless noted

Test [1] relates to SK-MEL-2 melanoma.
The test system of test [2] is EKVX NSCLC.
Test [3] has as its system SN12C renal.
The test system of test [4] is UO-31 renal.
Test [5] concerns TK-10 renal.
The test system of test [6] is ACHN renal.
The test system of test [7] is CAKI-1 renal.
The subject of test [8] is A498 renal.
Test [9] has as its system CCRF-CEM leukemia.
For test [10], the system named is MOLT-4 leukemia.

Structures are written as SMILES. Compounds without any hit were thinned out: in the full panel of roughly 83,000, 20% have a hit.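 The endpoint reported here, percent growth, reads 100 for growth as untreated, 0 for no net growth and -100 for all cells dead.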 A number with no mark means an inactive call. Activity calls are given as the source filed them. The calls were made as follows: active = growth percent below 10; inactive = the rest.

Turning to `COc1ccc(-c2cc(C(=O)N=Nc3c(O)[nH]c4ccc(Cl)cc34)c3ccccc3n2)cc1`, the growth is 63.4% in [1]; 21.3% in [2]; 51.4% in [3]; 80.6% in [4]; 116% in test [5]; -6.95% (active) in test [6]. Besides, the growth in test [7] was 44.6%; in [8] it was 148%; in test [9] it was 85.7%; in test [10], 68.8%.

With `Cc1cc(C2(c3cc(C)c(OCC(O)CNc4c(C)n(C)n(-c5ccccc5)c4=O)cc3C(C)C)OC(=O)c3ccccc32)c(C(C)C)cc1OCC(O)CNc1c(C)n(C)n(-c2ccccc2)c1=O` (stereo not given), the growth is -5.35% (active) in [1]; 16.3% in [2]; 26.6% in test [3]; 19.1% in test [4]; 24.8% in test [5]; 17.1% in test [6]. Further, the growth in [7] was 21.9%; in test [8], 55.4%; in test [9], 12.3%; in test [10] it was 13.1%.

Turning to `CN(C)c1nc(NCCNS(=O)(=O)c2ccc(C3=Nc4c(N)nc(N)nc4NC(c4ccc(Cl)cc4)C3)cc2)nc(N2CCOCC2)n1` (stereo not given), the growth in test [1] is 98.5%; in [2], 37.6%; in [3], 37%; in [4] it was 59.9%; in [5], 86.8%; in test [6] it was 69.2%. Also, the growth in [7] is 41.7%; in test [8], 108%; in test [9] it was 17.3%; in test [10], 13.9%.

With `Cc1ccc(C(C)C)cc1Oc1cccc(-c2c(-c3ccc(C(F)(F)F)cc3)ncn2C2CCNCC2)n1`, the growth in [1] was -93.1% (active); in [2] it was -91% (active); in [3] it was -92.1% (active); in [4] it was -97.4% (active); in test [5], -94.9% (active); in test [6] it was -100% (active). Also, the growth in [7] is -98.1% (active); in test [8], -86.2% (active); in test [9], -73.8% (active); in [10], -80.3% (active).

Turning to `Cn1cc(-c2cc(N)n3nc(-c4c[nH]c5ccccc45)cc3n2)c2cc(Cl)ccc21`, the growth in [1] was -64.6% (active); in [2] it was -77% (active); in test [3], -81.2% (active); in test [4], -80.1% (active); in test [5], -90.2% (active); in test [6], -75.6% (active). Moreover, the growth was -63.6% (active) in [7], -59.1% (active) in [8], -16.2% (active) in [9] and 6.43% (active) in [10].

Consider `COc1ccc(NC(=O)Cn2c(/C=C/c3cccc(OC)c3)nc3ccccc3c2=O)cc1`, for which the growth was 87.9% in test [1]; 79.6% in [2]; -24% (active) in [3]; -74.3% (active) in test [4]; -42.9% (active) in test [5]; -61.4% (active) in test [6]. The growth in test [7] is 50.9%; in [8], -42.8% (active); in test [9], 89.4%; in [10], 97.4%.

`O=C(c1ccc(Cl)cc1)C1[C@H](c2ccccc2Cl)[C@@H](c2ccccc2)NC12C(=O)Nc1ccc(Cl)cc12` (stereo not given in full): the growth in test [1] is -87.1% (active); in test [2] it was -23.5% (active); in test [3] it was -90.4% (active); in [4] it was -51.2% (active); in test [5] it was -0.422% (active); in test [6], -26.1% (active). Besides, the growth was -20.2% (active) in [7], -40.7% (active) in test [8], -6.99% (active) in test [9] and -29.4% (active) in test [10].

Regarding `Cc1ccc(C(=O)Nc2cc(-c3ccccc3)cc(C(F)(F)F)c2)cc1C#Cc1cnc2cccnn12`, the growth was 58.7% in test [1]; 63% in [2]; 65.9% in [3]; 56.5% in test [4]; 79.3% in test [5]; 59.9% in [6]. Also, the growth was 70.4% in test [7], 133% in [8], 38.1% in test [9] and 35.5% in [10].

Take `CN(C)c1nc(NCCNS(=O)(=O)c2ccc(C(=O)/C=C/c3ccc(Cl)cc3)cc2)nc(N2CCOCC2)n1`: the growth in [1] is 68.9%; in [2] it was 49.6%; in test [3] it was 53.4%; in test [4] it was -61% (active); in test [5] it was 62.5%; in [6], 21.8%. The growth in [7] is -61.2% (active); in [8], 87.6%; in [9], 3.45% (active); in test [10], 3.71% (active).

As to `COc1ccc([C@H]2C(C(=O)c3ccc(Cl)cc3)C3(N[C@@H]2c2ccccc2)C(=O)Nc2ccccc23)cc1` (stereo not given in full), the growth was -29.6% (active) in [1]; 21.6% in test [2]; 6.41% (active) in [3]; 13.2% in test [4]; 43.4% in [5]; 11.2% in test [6]. Besides, the growth in test [7] was 14%; in [8], 40.2%; in test [9], 45.8%; in test [10], 18.9%.

For `N#CC1=C(c2cccs2)Nc2c(c(-c3ccccc3)nn2-c2ccccc2)C12C(=O)Nc1ccccc12` (stereo not given), the growth in test [1] was 90.1%; in test [2] it was 14.8%; in test [3] it was 55.3%; in [4], 18.2%; in test [5] it was 18.1%; in test [6], -26.9% (active). Besides, the growth was 63.4% in test [7], -14.9% (active) in test [8], 6.02% (active) in [9] and 15% in test [10].

Consider `CCCCC[C@@H]1C/C=C(\C)[C@@H](O)C(C)(C)C(=O)[C@@H](C)/C=C(\C)[C@@H]2C[C@H](O)C[C@](O)(CC(=O)O1)O2`, for which the growth in test [1] is 9.84% (active); in test [2], 21.4%; in [3] it was 76.8%; in test [4] it was 20.4%; in [5] it was 55.1%; in [6] it was 19.7%. The growth is 47.1% in test [7], 30% in test [8], 28.9% in test [9] and 18.2% in test [10].

`COc1ccc(/C=C/C(=O)c2ccc(S(=O)(=O)NCCNc3nc(N(C)C)nc(N4CCOCC4)n3)cc2)cc1`: the growth in [1] is 94.9%; in [2], 81.1%; in [3], 91.6%; in test [4] it was 74.5%; in test [5], 114%; in [6], 104%. Besides, the growth was 73.2% in test [7], 89.2% in test [8], 80% in [9] and 34.7% in [10].

For `Cc1[nH]nc2ccc3nc(-c4cnn(CCO)c4)c4c(c3c12)CCCC4`, the growth in test [1] is 21.1%; in [2], 27.2%; in test [3], 32.3%; in [4], 21.5%; in [5] it was 21.1%; in test [6], 21.4%. Besides, the growth is 4.55% (active) in test [7], -7.65% (active) in [8], 28.7% in test [9] and 34% in test [10].

As for `COc1sc(/C=N/NC(=O)c2[nH]c3ccc(Br)cc3c2-c2ccccc2)cc1Cl`, the growth in test [1] was -9.93% (active); in test [2] it was -12.3% (active); in test [3], -26.6% (active); in test [4], -5.09% (active); in test [5], 9.67% (active); in [6], -67.9% (active). Further, the growth in test [7] was -46.4% (active); in test [8], 9.37% (active); in test [9], 9.12% (active); in [10], -3.08% (active).

As to `CC1=C(C(=O)OC(C)C)C(c2ccc(O)cc2)NC(=O)N1` (stereo not given), the growth in [1] is 96.5%; in [2] it was 96.1%; in test [3], 106%; in test [4], 92.2%; in test [5] it was 90.2%; in test [6], 106%. Further, the growth is 95.3% in [7], 113% in test [8], 93.9% in test [9] and 97.8% in test [10].

With `Clc1ccc(Nc2nnc(-c3c[nH]c4ccccc34)o2)cc1`, the growth in test [1] was 95.8%; in test [2], 55.3%; in test [3] it was 53.6%; in test [4], 49.7%; in [5] it was 121%; in test [6] it was 74.4%. Moreover, the growth in test [7] is 50.8%; in test [8], 120%; in test [9], 10.9%; in [10] it was 9.41% (active).

As to `O=C(COc1ccc(/C=C2/C(=O)Nc3ccc(Cl)cc32)cc1)Nc1ccc(Br)cc1`, the growth was 16.3% in [1]; -27.8% (active) in test [2]; -80.6% (active) in [3]; -73.7% (active) in test [4]; -65.4% (active) in [5]; -82.9% (active) in [6]. Also, the growth was -73% (active) in test [7], -51% (active) in [8], -23.9% (active) in test [9] and -46.5% (active) in [10].

As to `O=C(CSc1nc2ccccc2c(=O)[nH]1)Nc1ccccc1C(=O)O`, the growth in test [1] is 116%; in [2], 92.3%; in test [3], 98.9%; in test [4] it was 71.8%; in [5], 116%; in test [6] it was 89.3%. Further, the growth in test [7] was 89.9%; in test [8] it was 216%; in test [9], 90.5%; in [10] it was 97%.

On to `Cc1cnc2ccc(Oc3ccccc3-c3ccccc3)nn12`, for which the growth in test [1] was 108%; in test [2], 100%; in test [3], 100%; in [4], 90.1%; in test [5], 106%; in [6], 105%. The growth in [7] was 94.5%; in [8] it was 116%; in [9], 103%; in [10] it was 107%.

Consider `O=C1c2cccc3c(N4CCN(Cc5ccccc5)CC4)ccc(c23)C(=O)N1c1cccc(-c2nn(-c3ccccc3)cc2-c2nc3ccccc3s2)c1`, for which the growth in test [1] was 111%; in test [2], 98.6%; in test [3], 101%; in [4], 68.8%; in test [5] it was 120%; in test [6], 93.1%. For the same compound, the growth in test [7] is 86.1%; in test [8] it was 125%; in [9], 105%; in test [10], 113%.

`O=C(Nc1ccc(F)cc1)Nc1nc2ccc([N+](=O)[O-])cc2s1`: the growth was -44.6% (active) in [1]; 1.79% (active) in test [2]; -0.399% (active) in test [3]; 4.33% (active) in test [4]; 6.73% (active) in [5]; 2.52% (active) in test [6]. The growth in test [7] was -12.5% (active); in test [8] it was -15% (active); in test [9], 11.5%; in test [10], 14.6%.

For `Cc1cc(Cl)ccc1NC(=O)Nc1ccc(-c2ccc3c(c2)NC(=O)/C3=C\c2ccc[nH]2)cc1`, the growth in [1] was 121%; in [2], 67.5%; in [3] it was 97.6%; in [4], 78.3%; in [5], 115%; in test [6], 98.8%. In addition, the growth is 99% in test [7], 119% in test [8], 97.8% in [9] and 86.2% in test [10].

Regarding `CCCCCCCCc1cccc(CC(=O)Nc2ccc(C)cc2C(=O)O)c1`, the growth in [1] was 86.3% [25 µM]; in test [2], 66.5% [25 µM]; in test [3], 51% [25 µM]; in test [4] it was 53.8% [25 µM]; in test [5] it was 63.1% [25 µM]; in test [6], 46.7% [25 µM]. Moreover, the growth in [7] is 36.1% [25 µM]; in test [8], 123% [25 µM]; in test [9], 26.7% [25 µM]; in test [10] it was 17.9% [25 µM].

In the case of `COC(=O)c1c(C(=O)OC)c2ccc3c4ccccc4ccc3n2c1C(=O)OC`, the growth is 108% in [1]; 97% in test [2]; 95.6% in [3]; 87.8% in [4]; 103% in test [5]; 109% in test [6]. For the same compound, the growth in [7] was 107%; in test [8] it was 129%; in test [9], 101%; in [10], 114%.

Turning to `CN(C)c1nc(NCCNS(=O)(=O)c2ccc(C(=O)/C=C/c3ccccc3)cc2)nc(N2CCOCC2)n1`, the growth in test [1] is 97.6%; in [2] it was 77.6%; in test [3], 79.8%; in test [4], 70.9%; in [5] it was 108%; in test [6], 87%. Further, the growth was 68.5% in [7], 77.2% in test [8], 55.1% in test [9] and 13.9% in [10].

The values are drawn from PubChem BioAssay (NCI).
